The list is not random: actives were taken first. Their share in the collection is about 1.4%.
APOBEC3A inh – human APOBEC3A DNA deaminase inhibition. recombinant A3A, FAM/TAMRA ssDNA deamination fluorescence. 330,000 tested, 0.41% active. P31941. inhibition, % at 20 µM;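 active = at least 40% inhibition at 20 µM here, with at most 30% in a related deaminase screen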;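 note: plate controls were A3A with DMSO for no effect and wells lacking A3A enzyme for full effect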
HDAC3 inh – inhibitors of human histone deacetylase 3. recombinant HDAC3, fluorogenic peptide/trypsin coupled, fluorescence. AID 2718. 320,000 tested, 0.15% active. inhibition, % at 8.3 µM. O15379; in the data active = inhibition above about 26%, passing the limit was not always enough
Target sequence (O15379 whole entry, looked up): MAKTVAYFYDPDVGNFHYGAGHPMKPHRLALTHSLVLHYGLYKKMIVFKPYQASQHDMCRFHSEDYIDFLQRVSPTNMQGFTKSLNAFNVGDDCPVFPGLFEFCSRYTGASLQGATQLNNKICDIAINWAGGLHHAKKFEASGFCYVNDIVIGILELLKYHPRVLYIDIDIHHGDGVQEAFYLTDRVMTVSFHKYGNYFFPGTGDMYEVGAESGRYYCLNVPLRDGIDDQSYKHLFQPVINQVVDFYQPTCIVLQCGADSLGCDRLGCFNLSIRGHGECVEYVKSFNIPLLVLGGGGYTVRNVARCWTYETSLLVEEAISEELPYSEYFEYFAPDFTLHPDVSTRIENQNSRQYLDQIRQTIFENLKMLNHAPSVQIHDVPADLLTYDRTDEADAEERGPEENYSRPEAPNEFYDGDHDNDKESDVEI
A3G deaminase – blocks human APOBEC3G single-stranded DNA deamination; Q9HC16; 330,000 tested, 0.28% active; AID 493012; inhibition, % at 20 µM; recombinant A3G, ssDNA deamination FAM/TAMRA fluorescence;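 active = inhibition of at least 40% at 20 µM, with no more than 30% in the related APOBEC3A deaminase screen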;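 note: plate controls were DMSO wells with A3G for no effect and wells lacking A3G enzyme for full effect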
LANA-H2B inh – blocks KSHV LANA binding to histone H2A/H2B; AID 2629; 320,000 tested, 0.6% active; inhibition, % (test concentration not listed); cell-free LANA-H2A/H2B peptide, fluorescence polarization; in the data active = inhibition mostly above about 10%, no sharp cut-off; inactive = mostly below about 6.7%
APOBEC3A confirm – APOBEC3A (human) deaminase inhibition, confirmed | recombinant A3A, ssDNA deaminase UDG fluorescence assay | 1,400 tested, 63% active | shares compounds with APOBEC3A inh | inhibition, % at 20 µM | AID 493151;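 active = inhibition reaching a set limit, 80% of the first screen's cutoff, at 20 µM in any replicate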;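 note: plate controls were DMSO wells with A3A for no effect and wells lacking A3A enzyme for full effect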
UDG A3A counter – inhibits UDG, flagging false APOBEC3A inhibitors; shares compounds with APOBEC3A inh; UDG counterscreen, FAM/TAMRA uracil oligo fluorescence; inhibition, % at 20 µM; 1,000 tested, under 10 active; AID 504714; call rule not given here
Numbers without * were called inactive; . = no result shown.

SMILES	APOBEC3A inh	HDAC3 inh	A3G deaminase	LANA-H2B inh	APOBEC3A confirm	UDG A3A counter
Cc1ccc(C)c(S(=O)(=O)N2CCCCC2CCNC(=O)C(=O)NCc2ccncc2)c1 (stereo not given)	-3	4	-8	1	.	.
COC(=O)C1=C(C)N(Cc2ccccc2)C(=NCc2cc(OC)c(OC)c(OC)c2)N[C@H]1c1ccccc1	70*	-2	25	-2	47*	.
Cc1noc(C)c1NC(=O)Nc1cccc2c1O[C@@H](CN(C)Cc1ccc3c(c1)OCO3)[C@@H](C)CN([C@H](C)CO)C2=O	-1	1	-1	-1	.	.
CCOc1ccc2c(c1)[N+](C)(C)C(C)(C)C=C2C	78*	0	18	-2	70*	-2
CNC(=O)CN(C1CCCCC1)S(=O)(=O)c1ccc(OC)c(Cl)c1	44*	-1	17	-2	15	.
O=C1N=C(N2CCCC2C(=O)O)S/C1=C\c1ccco1 (stereo not given)	44*	5	11	-1	19*	3
CCCCCCNC(=O)c1cc(-c2ccco2)nc2ccccc12	62*	0	21	-3	54*	0
O=[N+]([O-])c1ccc(N2CCN(c3ccccc3Cl)CC2)cn1	1	2	-4	-2	.	.
Cc1n(C)c2cc(Cl)ccc2[n+]1Cc1ccccc1	78*	3	26	-2	65*	-2
Cc1ccn(CCC(=O)N2CCc3ccccc32)n1	91*	-2	-2	0	-8	-1
CCCCC(=O)Nc1ccc(Br)cn1	-5	5	-6	5	.	.
CCN1CCN(c2ccc(S(=O)(=O)N3CCOCC3)cc2NC(=O)c2ccc(Cl)cc2Cl)CC1	45*	4	4	-6	24	.
CCNC(=O)Cn1cc(C#N)c2ccccc21	53*	0	20	1	11	.
COc1ccc(NC(=O)CN2C(=O)S/C(=C/c3cccn3-c3ccc(C(=O)O)cc3)C2=O)cc1	63*	8	25	1	57*	.
O=C(O)c1cc(O)c2c(c1)C(=O)c1cc(O)cc(O)c1C2=O	67*	4	28	4	59*	0
CCCn1c(N)c(C(=O)CSc2nnc(C3CC3)n2C2CC2)c(=O)[nH]c1=O	4	-2	4	-2	.	.
O=C(N/N=C\C=C\c1ccc2c(c1)OCO2)c1cccnc1	45*	4	-4	-1	1	3
Cn1c(SCC(=O)NNC(=O)c2ccc(Cl)cc2)nnc1-c1cccnc1	0	-2	-2	2	.	.
CCCN(CC#CC(O)(c1ccccc1)c1cccnc1)CCC (stereo not given)	-6	-1	-7	4	.	.
CC(C)c1ccc(N(CC(=O)NN=C2CCN(C)CC2)S(=O)(=O)c2ccccc2)cc1	65*	7	-4	3	3	7
CCNS(=O)(=O)c1ccc(NC(=O)Cc2ccc(F)cc2)cc1	4	3	3	1	.	.
Cc1ccc(S(=O)(=O)NCC(=O)OCC(=O)N2CC(C)OC(C)C2)cc1 (stereo not given)	-7	2	-9	3	.	.
Cc1cc(Cl)ccc1OCC(=O)N[C@@H](Cc1ccccc1)c1nc2ccccc2[nH]1	42*	5	15	-7	24	.
CN(Cc1cccs1)C(=O)c1ccc(Cl)c(S(=O)(=O)N2CCCCCC2)c1	2	8	-5	0	.	.
C[n+]1ccc(/C=C/c2ccccc2O)c2ccccc21	64*	9	12	1	65*	0
SMILES	APOBEC3A inh	HDAC3 inh	A3G deaminase	LANA-H2B inh	APOBEC3A confirm	UDG A3A counter
O=C(Nc1cccc(Cl)c1)C1=CC=CN2CCS(=O)(=O)N=C12	-4	3	-2	-6	.	.
COc1cc(SC)ccc1C(=O)NCCCn1ccnc1	-5	0	-1	-3	.	.
Cc1cc(=O)oc2c1c(C)nn2-c1nn[nH]n1	59*	1	23	-1	72*	-2
CCc1ccc(OCC(=O)N/N=C\c2ccco2)c([N+](=O)[O-])c1	43*	2	14	2	43*	3
CC(C)Nc1nc(NC(C)C)nc(N(C)n2cnnc2)n1	41*	2	5	1	1	.
O=C(NCc1ccccc1Cl)c1cc(=O)[nH]c2ccccc12	52*	-4	3	0	15	.
COc1ccc(S(=O)(=O)CCC(=O)NCCc2cccc(C)c2)cc1	3	4	3	-1	.	.
O=C(c1cccc(S(=O)(=O)N2CCN(c3ccc(F)cc3)CC2)c1)N1CCCC(C(F)(F)F)C1 (stereo not given)	-2	5	-3	-4	.	.
COc1cc(/C=C2\CCCc3c2nc2ccccc2c3C(=O)O)cc(OC)c1O	-2	5	-2	3	.	.
O=c1c2ccccc2oc2ccc(-c3ccc4cc[nH]c4c3)cc12	-3	2	-6	11	.	.
Cc1cc(C)c(NC(=O)CN(C)CC(=O)N(C)CC(=O)Nc2c(Cl)cccc2Cl)c(C)c1	19	.	9	.	.	.
COc1ccc(C(CC(=O)N2CCCC2)c2c(OC)cc(OC)c3c(-c4ccccc4)cc(=O)oc23)cc1 (stereo not given)	75*	5	28	-3	76*	-3
Cc1nn(Cc2ccccc2)c(Cl)c1/C=N/NC(=O)c1cccnc1	-1	7	-6	2	.	.
CCN1C(=NCCc2c[nH]c3ccccc23)N[C@@H](c2ccccc2)[C@H](C(=O)OC)[C@H]1C	51*	-8	4	0	45*	-2
O=C(COC(=O)c1ccccc1)NCc1ccco1	30	1	10	-3	.	.
Cn1c(=O)c(C(=O)NNC(=O)c2ccccc2Br)c(O)c2ccccc21	-1	7	0	-3	.	.
COc1ccc(NC(=O)c2cc(S(=O)(=O)N3CCOCC3)ccc2C)cc1S(=O)(=O)N1CCOCC1	7	2	5	1	.	.
Cc1cc2oc(=O)cc(CN(C)Cc3ccccc3Cl)c2cc1C	0	2	-6	-7	.	.
C=CCn1c(COc2ccc(F)cc2)nnc1SCC(=O)NC1CCS(=O)(=O)C1 (stereo not given)	-1	-3	-8	4	.	.
COc1ccc(CC(=O)Nc2ccc(S(=O)(=O)N3CCC(C)CC3)cc2)c(OC)c1	11	4	-4	-67	.	.
CN(C)CCOC1c2ccccc2CCc2ccc3ccccc3c21 (stereo not given)	-2	1	-9	0	.	.
O=C(COC(=O)c1ccccc1Nc1cccc(C(F)(F)F)c1)NCc1ccco1	42*	4	23	-2	23*	-2
O=C(Nc1ccc(Cl)cc1)c1ccc2c(=O)n3c(nc2c1)CCCCC3	52*	.	11	.	-4	.
CCN(CC)C(=O)Cn1c(C)c(/C=C/c2cc[n+](C)cc2)c2ccccc21	64*	15	17	-133	62*	-5
CCOc1ccccc1NC(=S)N1CCN(c2ccc(OC)cc2)CC1	83*	4	-4	-8	-9	-3

Compound activity deposited in PubChem by several laboratories.
